Measured values: PubChem BioAssay
Calls of active or inactive are those of the source.

Legend:
[1] = small molecules captured by biotinylated probe aFSTL3 – biochemical, small-molecule microarray, fluorescence 635/667, stem cell growth factor project, primary screen (AID 1064); settings: higher = more signal;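 also: measures binding of the biotinylated anti-FSTL3 antibody to printed compounds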
[2] = binders from COS7 lysate, DM2A8 probe, primary screen, torsin A project, cell lysate, small-molecule microarray, fluorescence 635/667 (AID 1065); settings: higher = more signal, COS7 lysate expressing mutant human TOR1A
[3] = small molecules captured by biotinylated probe aFGF2 – biochemical, small-molecule microarray, fluorescence 635/667, stem cell growth factor project, primary screen (AID 1067); settings: higher = more signal;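 also: measures binding of biotinylated aFGF2 protein to printed compounds on slides; z-score merges feature fluorescence and signal-to-noise across triplicate slides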
[4] = small molecules captured by biotinylated probe aFGF10 – biochemical, small-molecule microarray, fluorescence 635/667, stem cell growth factor project, primary screen (AID 1071); settings: higher = more signal;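 also: score merges 667 nm spot intensity and signal to noise from triplicate slides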
[5] = target: Neurogenic locus notch homolog protein 2 (Homo sapiens) (UniProt Q04721); experiment: small molecules binding Notch2 protein – biochemical, small-molecule microarray, 635 nm fluorescence, stem cell growth factors, primary screen (AID 1073); settings: higher = more signal
Chain of Neurogenic locus notch homolog protein 2 (Homo sapiens) (Q04721 whole entry, looked up, canonical isoform): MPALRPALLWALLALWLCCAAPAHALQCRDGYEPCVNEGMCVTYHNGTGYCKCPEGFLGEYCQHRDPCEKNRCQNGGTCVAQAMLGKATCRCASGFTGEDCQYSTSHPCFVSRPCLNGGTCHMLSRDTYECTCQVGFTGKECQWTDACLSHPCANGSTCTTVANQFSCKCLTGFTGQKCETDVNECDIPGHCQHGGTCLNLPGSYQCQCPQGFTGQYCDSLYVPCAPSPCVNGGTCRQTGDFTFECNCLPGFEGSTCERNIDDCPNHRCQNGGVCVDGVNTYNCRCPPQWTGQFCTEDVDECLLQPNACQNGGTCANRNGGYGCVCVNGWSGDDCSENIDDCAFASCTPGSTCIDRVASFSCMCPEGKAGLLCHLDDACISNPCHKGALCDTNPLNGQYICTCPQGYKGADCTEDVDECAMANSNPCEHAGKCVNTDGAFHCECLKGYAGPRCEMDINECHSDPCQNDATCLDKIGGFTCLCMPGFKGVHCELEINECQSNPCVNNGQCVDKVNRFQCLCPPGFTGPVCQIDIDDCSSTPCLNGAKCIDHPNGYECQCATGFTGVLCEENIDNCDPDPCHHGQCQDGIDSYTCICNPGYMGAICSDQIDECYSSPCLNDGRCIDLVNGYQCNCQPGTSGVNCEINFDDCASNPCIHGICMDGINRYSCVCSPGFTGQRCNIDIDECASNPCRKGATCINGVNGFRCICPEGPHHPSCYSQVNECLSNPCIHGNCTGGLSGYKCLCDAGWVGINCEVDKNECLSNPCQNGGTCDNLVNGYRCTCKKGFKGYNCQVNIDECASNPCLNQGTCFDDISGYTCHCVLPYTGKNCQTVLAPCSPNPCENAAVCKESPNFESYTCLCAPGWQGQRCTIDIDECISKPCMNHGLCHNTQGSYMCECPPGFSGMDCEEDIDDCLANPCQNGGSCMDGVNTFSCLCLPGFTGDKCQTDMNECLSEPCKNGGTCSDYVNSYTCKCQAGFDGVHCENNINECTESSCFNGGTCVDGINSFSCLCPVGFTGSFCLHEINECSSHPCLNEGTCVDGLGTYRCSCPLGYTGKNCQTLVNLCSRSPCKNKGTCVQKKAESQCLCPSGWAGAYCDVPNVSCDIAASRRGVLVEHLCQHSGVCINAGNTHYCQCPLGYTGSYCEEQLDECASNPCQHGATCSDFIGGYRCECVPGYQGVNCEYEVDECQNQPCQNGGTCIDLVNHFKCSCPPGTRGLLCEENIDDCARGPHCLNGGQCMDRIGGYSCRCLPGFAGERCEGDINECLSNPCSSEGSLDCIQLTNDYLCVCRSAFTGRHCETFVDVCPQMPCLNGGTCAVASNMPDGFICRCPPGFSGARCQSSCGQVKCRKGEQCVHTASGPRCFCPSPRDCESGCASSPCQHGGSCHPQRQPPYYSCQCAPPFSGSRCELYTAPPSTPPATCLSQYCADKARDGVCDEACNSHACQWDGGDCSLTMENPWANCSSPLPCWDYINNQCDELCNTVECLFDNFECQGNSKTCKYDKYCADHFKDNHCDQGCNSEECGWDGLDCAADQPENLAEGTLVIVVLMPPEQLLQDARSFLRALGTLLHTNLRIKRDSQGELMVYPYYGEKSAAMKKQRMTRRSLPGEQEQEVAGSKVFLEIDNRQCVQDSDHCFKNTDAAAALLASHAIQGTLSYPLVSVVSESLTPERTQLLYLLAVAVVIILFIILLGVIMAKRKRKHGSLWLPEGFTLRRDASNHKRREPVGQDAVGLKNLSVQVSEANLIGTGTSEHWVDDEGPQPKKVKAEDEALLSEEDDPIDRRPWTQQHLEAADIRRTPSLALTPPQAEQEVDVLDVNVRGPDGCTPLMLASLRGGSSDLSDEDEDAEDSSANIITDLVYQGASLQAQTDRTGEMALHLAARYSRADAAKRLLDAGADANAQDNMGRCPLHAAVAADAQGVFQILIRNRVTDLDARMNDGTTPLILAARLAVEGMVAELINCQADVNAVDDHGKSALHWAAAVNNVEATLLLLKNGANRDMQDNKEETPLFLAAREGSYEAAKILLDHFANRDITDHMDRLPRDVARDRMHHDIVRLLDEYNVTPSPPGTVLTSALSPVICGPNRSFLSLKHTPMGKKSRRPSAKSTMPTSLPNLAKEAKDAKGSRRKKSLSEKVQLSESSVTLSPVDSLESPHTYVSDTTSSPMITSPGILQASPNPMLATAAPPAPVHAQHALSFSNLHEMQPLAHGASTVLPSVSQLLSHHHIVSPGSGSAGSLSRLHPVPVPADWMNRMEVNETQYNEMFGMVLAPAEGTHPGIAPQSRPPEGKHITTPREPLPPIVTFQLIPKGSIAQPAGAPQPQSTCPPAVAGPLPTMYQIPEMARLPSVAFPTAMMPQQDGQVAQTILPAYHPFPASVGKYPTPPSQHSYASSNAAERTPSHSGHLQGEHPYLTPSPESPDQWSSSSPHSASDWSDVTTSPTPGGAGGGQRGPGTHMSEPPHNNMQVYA

[6] = target: Pro-neuregulin-1, membrane-bound isoform (Homo sapiens) (UniProt Q02297); experiment: small molecules binding neuregulin-1 protein – biochemical, small-molecule microarray, fluorescence 635/667, psychiatric disease protein project, primary screen (AID 1075); settings: NRG1 binding, 635 nm fluorescence, higher = more signal;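 also: score combines 667 nm spot fluorescence with signal to noise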
Chain of Pro-neuregulin-1, membrane-bound isoform (Homo sapiens) (Q02297 whole entry, looked up, the tested form may be a part, canonical isoform): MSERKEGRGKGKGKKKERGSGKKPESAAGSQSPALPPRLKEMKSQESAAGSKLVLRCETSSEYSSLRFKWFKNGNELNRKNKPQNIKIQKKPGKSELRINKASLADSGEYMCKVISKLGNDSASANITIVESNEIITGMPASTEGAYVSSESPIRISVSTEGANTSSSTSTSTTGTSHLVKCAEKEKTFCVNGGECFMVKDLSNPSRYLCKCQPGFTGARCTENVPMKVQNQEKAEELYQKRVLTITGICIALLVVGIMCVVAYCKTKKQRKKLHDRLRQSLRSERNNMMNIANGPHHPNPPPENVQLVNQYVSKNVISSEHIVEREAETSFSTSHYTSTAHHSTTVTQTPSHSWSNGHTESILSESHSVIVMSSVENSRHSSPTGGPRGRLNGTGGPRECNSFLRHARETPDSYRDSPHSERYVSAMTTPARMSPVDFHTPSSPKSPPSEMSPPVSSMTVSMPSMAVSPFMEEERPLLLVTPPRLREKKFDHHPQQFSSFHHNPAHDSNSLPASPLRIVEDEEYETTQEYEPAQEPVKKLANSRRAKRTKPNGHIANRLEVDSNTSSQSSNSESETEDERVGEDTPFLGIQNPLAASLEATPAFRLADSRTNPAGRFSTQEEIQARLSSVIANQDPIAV

[7] = tested on: Neuregulin-1 EGF-like domain; experiment: small molecules binding NRG1 EGF domain – biochemical, small-molecule microarray, 635 nm fluorescence, primary screen (AID 1081); settings: higher = more signal;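 also: binding of the protein to compounds printed on small-molecule microarray slides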
[8] = FRG1 expression reporter modulators in myotubes – cell-based, C2C12 myotubes, firefly/Renilla luciferase, luminescence, FRG1 inhibition for FSHD, primary screen (AID 1084); settings: FRG1 promoter luciferase, higher = more signal, called active from +8 up or from −8 down
[9] = small molecules captured by biotinylated probe aFST – biochemical, small-molecule microarray, fluorescence 635/667, stem cell growth factor project, primary screen (AID 1086); settings: higher = more signal;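 also: score merges 667 nm fluorescence with signal-to-noise of each printed compound spot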
[10] = binders of probe aHhip on microarray, primary screen, stem cell growth factor project, biochemical, small-molecule microarray, fluorescence 635/667 (AID 1087); settings: higher = more signal;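 also: score merges spot fluorescence at 667nm with spot signal to noise ratio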
[11] = tested on: PRMT1 (protein arginine N-methyltransferase 1); experiment: small molecules binding arginine methyltransferase PRMT1 – biochemical, small-molecule microarray, 635 nm fluorescence, primary screen (AID 1088); settings: higher = more signal;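 also: binding of Prmt1 protein to compounds spotted on small-molecule microarray slides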
[12] = growth effects on S. cerevisiae YJM789 – YJM789 clinical isolate, OD600, 24 h, basal, primary screen (AID 1089); settings: higher = more signal, called active from +8 up or from −8 down;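 also: growth of clinical yeast isolate S. cerevisiae YJM 789 seeded 1000 cells per well; test concentration not given here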
[13] = S. pombe growth modifiers, basal conditions – strain 972, OD600, 24 h, no modulator, primary screen (AID 1090);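 also: basal condition with compound alone and no growth modifier present; test concentration not given here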; settings: S. pombe 972 growth, higher = more signal, called active from +8 up or from −8 down
[14] = budding yeast growth modifiers under rapamycin – strain BY4716, OD600, 96 h, primary screen (AID 1091); also: test concentration not given here; settings: S. cerevisiae BY4716 + rapamycin, higher = more signal, called active from +8 up or from −8 down
[15] = target: Torsin-1A-interacting protein 2 (Homo sapiens) (UniProt Q8NFQ8); experiment: small molecules binding lysate-expressed LULL1 – cell lysate, human LULL1 lysate, 635/667 nm fluorescence, primary screen (AID 1092); settings: small-molecule microarray, hLULL1 lysate binding, 635 nm fluorescence; higher = more signal;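 also: probe is lysate of COS7 cells overexpressing human LULL1; score merges per-feature 667 nm fluorescence with signal-to-noise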
Chain of Torsin-1A-interacting protein 2 (Homo sapiens) (Q8NFQ8 whole entry, looked up): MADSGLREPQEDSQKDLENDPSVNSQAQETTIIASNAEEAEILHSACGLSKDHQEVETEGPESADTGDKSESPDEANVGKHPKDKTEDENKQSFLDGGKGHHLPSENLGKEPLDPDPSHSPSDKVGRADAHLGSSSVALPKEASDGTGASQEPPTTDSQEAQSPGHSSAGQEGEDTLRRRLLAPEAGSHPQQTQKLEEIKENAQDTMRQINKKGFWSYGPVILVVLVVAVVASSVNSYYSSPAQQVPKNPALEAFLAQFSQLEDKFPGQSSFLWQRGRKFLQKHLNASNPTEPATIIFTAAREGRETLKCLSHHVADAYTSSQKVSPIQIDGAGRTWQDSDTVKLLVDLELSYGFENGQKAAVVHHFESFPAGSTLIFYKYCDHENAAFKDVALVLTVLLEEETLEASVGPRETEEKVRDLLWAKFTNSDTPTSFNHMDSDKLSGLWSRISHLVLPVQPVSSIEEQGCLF

[16] = optical density change of DRC41 E. coli – strain DRC41, OD650, 24 h, E. coli filamentation project, primary screen (AID 1093);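 also: MC1000 strain lacking acrAB efflux and sulA so SOS filamentation is blocked; test concentration not given here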; settings: E. coli DRC41 growth, higher = more signal, called active from +8 up or from −8 down
[17] = probe aLefty2 binding to arrayed compounds – biochemical, biotinylated probe, 635/667 nm fluorescence, primary screen (AID 1094); settings: small-molecule microarray, higher = more signal;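 also: score merges spot fluorescence near 667 nm with spot signal-to-noise ratio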
[18] = tested on: Noggin (protein binding on small-molecule microarray); experiment: small molecules binding Noggin protein – biochemical, 635/667 nm fluorescence, primary screen (AID 1095); settings: 635 nm fluorescence, higher = more signal;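 also: score merges 667 nm feature fluorescence with signal to noise over triplicate slides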
[19] = target: Neurogenic locus notch homolog protein 3 (Homo sapiens) (UniProt Q9UM47); experiment: small molecules binding NOTCH3 protein – biochemical, 635/667 nm fluorescence, primary screen (AID 1096); settings: small-molecule microarray, 635 nm fluorescence, higher = more signal
[20] = probe aEGFR binding to arrayed compounds – biochemical, biotinylated probe, 635/667 nm fluorescence, primary screen (AID 1097); settings: small-molecule microarray, higher = more signal;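 also: probe is a biotinylated anti-EGFR antibody binding compounds printed on slides; score combines fluorescence near 667 nm and signal to noise of each spot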

Row | Structure (SMILES) | composite z-score [1] | composite z-score [2] | composite z-score [3] | composite z-score [4] | composite z-score [5] | composite z-score [6] | composite z-score [7] | z-score [8] | composite z-score [9] | composite z-score [10] | composite z-score [11] | z-score [12] | z-score [13] | z-score [14] | composite z-score [15] | z-score [16] | composite z-score [17] | composite z-score [18] | composite z-score [19] | composite z-score [20]
1 | NC(=O)N1C(=O)C2C(C1=O)C1C=C(CCCO)C2C(c2cccs2)N1Cc1cccc(OC(F)(F)F)c1 (stereo not given) | -0.206 | 0.118 | -0.0715 | 0.354 | 0.009 | 1.03 | 0.753 | -1.02 (inactive) | 0.0646 | -0.0994 | 1.2 | -0.367 (inactive) | -1.7 (inactive) | -0.967 (inactive) | 1.77 | 0.56 (inactive) | -0.123 | 0.329 | 0.511 | 0.0625
2 | O=C(CS)NCCCCCNC(=O)[C@@H]1C[C@@H]2C(=O)N3CCC[C@H]3C(=O)N2[C@@H]1c1cccc(OCCO)c1 | 0.511 | 1.59 | -0.106 | 0.051 | -0.377 | 1.19 | 1.43 | 0.174 (inactive) | -0.599 | -0.166 | 1.07 | 0.147 (inactive) | 0.793 (inactive) | -0.153 (inactive) | 2.74 | -1.01 (inactive) | -0.0998 | 0.102 | 0.0995 | -0.0828
3 | [N-]=[N+]=Nc1ccccc1[C@H]1OC(c2ccc(OCCCO)cc2)=N[C@@]1(CCS(=O)(=O)c1ccccc1)C(=O)NCCN1CCOCC1 | 0.052 | 0.0825 | 0.115 | 0.839 | 1.28 | 1.35 | 1.12 | 5.72 (inactive) | 1.58 | -0.166 | 1.55 | 0.299 (inactive) | 1.13 (inactive) | 0.683 (inactive) | 3.3 | 0.17 (inactive) | 0.414 | 0.55 | 0.839 | 0.154
4 | C[C@@H]1NC(=O)[C@@]23C(=O)N[C@@H](Cc4ccccc4)C2[C@H](C)[C@@]2(C)O[C@H]2C3/C=C/C/C=C\CNC(=O)[C@@H]2CCCN2C1=O (stereo not given in full) | -0.301 | 0.009 | -0.158 | 0.139 | -0.355 | -0.365 | 0.519 | 0.251 (inactive) | -0.276 | -0.249 | -0.422 | -0.498 (inactive) | -0.409 (inactive) | -0.524 (inactive) | -0.516 | -0.874 (inactive) | -0.132 | -0.044 | -0.526 | -0.266
5 | CC(C)C(CO)N1C(=O)[C@@H]2C3C(=O)OCCC/C=C\[C@H]3OC23C=CCN(C(C)(C)C)C(=O)[C@@H]13 (stereo not given in full) | -0.0102 | -0.311 | -0.133 | -0.394 | -1.02 | -0.596 | 1.06 | -0.241 (inactive) | -0.418 | 0.0274 | -0.429 | 0.465 (inactive) | -0.415 (inactive) | 0.0032 (inactive) | 0.895 | -0.787 (inactive) | -0.259 | -0.733 | -0.354 | -0.259
6 | CC(C)[Si](C#C[Si](C(C)C)(C(C)C)C(C)C)(O[C@H](C)c1cn([C@H](CO)Cc2ccccc2)nn1)C(C)C | -0.311 | 0.585 | -0.116 | 0.215 | 0.203 | 0.183 | 0.432 | -1.06 (inactive) | 0.513 | -0.111 | 0.857 | -0.653 (inactive) | -0.644 (inactive) | -0.356 (inactive) | 1.76 | 1.51 (inactive) | -0.0961 | -0.0066 | 0.407 | -0.133
7 | CN(C)C(=O)[C@@]1(Cc2ccccc2CN=[N+]=[N-])N=C(c2ccc(OCCCO)cc2)O[C@H]1c1ccccc1CN=[N+]=[N-] | 0.262 | -0.159 | 0.222 | 0.776 | 1.52 | 1.64 | 1.29 | -4.01 (inactive) | 0.457 | -0.388 | 0.88 | 0.733 (inactive) | 1.19 (inactive) | 15.6 (active) | 2.6 | 0.0474 (inactive) | 0.514 | -0.586 | 0.456 | 0.424
8 | O=C1C2C=CC(C(O)c3ccc(F)cc3)N(n3cnnc3)C2C(=O)N1Cc1ccccc1 (stereo not given) | 0.352 | -0.131 | -0.12 | -0.201 | -0.0052 | 0.439 | -0.191 | 0.594 (inactive) | 0.19 | -0.282 | -0.301 | 0.271 (inactive) | 0.767 (inactive) | -0.1 (inactive) | 1.05 | -0.997 (inactive) | 0.0137 | -0.685 | -0.874 | -0.208
9 | CCCC[C@@H](O)C1=C(COc2ccccc2)C[C@H]2C(=O)N(C)C(=O)[C@H]2[C@H]1CO | -0.417 | -0.33 | -0.128 | -0.167 | -0.23 | -0.665 | -0.609 | -1.64 (inactive) | -0.346 | -0.261 | 0.129 | -2.42 (inactive) | -1.79 (inactive) | -0.561 (inactive) | -0.988 | 1.31 (inactive) | -0.247 | 0.273 | -0.242 | -0.225
10 | CCOC(=O)C[C@H]1[C@H](OC(=O)Cc2ccc3c(c2)OCO3)[C@@H](NC(=O)CC(C)C)c2cc(OCCCO)ccc2N1C(=O)Cc1ccc(OC)cc1 | -0.244 | 0.0682 | -0.114 | 0.103 | -0.0727 | -0.308 | 0.258 | -2.61 (inactive) | -0.207 | -0.245 | 0.336 | -1.88 (inactive) | -0.843 (inactive) | -0.733 (inactive) | 1.09 | 1.38 (inactive) | -0.134 | -0.0273 | 0.0046 | -0.111
